Inconclusive results are not listed. Calls of active or inactive are those of the source. Unless noted, calls follow the shape of the dose curve; as a rule, active = well fitted curve in either direction with a large enough effect (not every such curve was filed as active); inconclusive = small, poorly fitted or top-dose-only effect, or another doubt; inactive = flat fitted curve, though single readings scatter.
Columns and labels:
[1] = molecular target: Lysosomal acid glucosylceramidase (Homo sapiens) (UniProt P04062); experiment: Glucocerebrosidase-p2 (AID 348; in the data active = potency below about 10 µM; also: potency is read from the fitted curve at half-maximal effect); conditions: purified GBA, blue fluorogenic substrate, 40 min
Lysosomal acid glucosylceramidase (Homo sapiens), sequence (P04062 whole entry, looked up): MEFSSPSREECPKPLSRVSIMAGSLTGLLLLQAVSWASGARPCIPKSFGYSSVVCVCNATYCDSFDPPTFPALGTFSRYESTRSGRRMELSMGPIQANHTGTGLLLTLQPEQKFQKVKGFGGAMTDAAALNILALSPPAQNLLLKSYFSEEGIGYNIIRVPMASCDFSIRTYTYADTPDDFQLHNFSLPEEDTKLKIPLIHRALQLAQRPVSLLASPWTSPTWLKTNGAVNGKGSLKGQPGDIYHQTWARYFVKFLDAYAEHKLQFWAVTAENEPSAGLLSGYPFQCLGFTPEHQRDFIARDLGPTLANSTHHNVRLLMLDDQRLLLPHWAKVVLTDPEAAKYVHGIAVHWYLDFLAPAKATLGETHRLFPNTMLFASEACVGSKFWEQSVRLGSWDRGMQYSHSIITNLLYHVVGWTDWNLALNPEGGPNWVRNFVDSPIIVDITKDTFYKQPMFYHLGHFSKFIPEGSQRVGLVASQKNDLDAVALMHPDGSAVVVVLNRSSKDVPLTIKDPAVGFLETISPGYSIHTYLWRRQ
Procedure, shortened: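 Normal human glucocerebrosidase (0.2 nM) with blue fluorogenic substrate (80 uM final) in citrate/phosphate pH 5.9 with 10mM sodium taurocholate, 0.01% tween-20; 40 min RT, NaOH/glycine stop; fluorescence Ex 365/Em 440; AC50 from a titration from 0.6 nM upwards.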

[2] = AP1 Signaling Pathway (AID 357); conditions: ME-180 AP-1-bla reporter, EGF-induced, beta-lactamase ratio, 5 h; at 7.69 µM (top of the series) unless noted;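 also: ME-180 reporter cells stimulated with EGF at its EC50 level; % is scaled to controls: 0 for no effect and ±100 for the full control effect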
Procedure, shortened: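 A ratiometric CCF4 readout (405 nm excitation; 460 and 530 nm emission) quantified AP-1-driven beta-lactamase in ME-180 cells after 5 h with compound and EC50 EGF; AC50 values were derived for activators and inhibitors.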

[3] = molecular target: Cytochrome P450 1A2 (Homo sapiens) (UniProt P05177); experiment: p450-cyp1a2 (AID 410; calls by dose curve; also: potency is read from the fitted curve at half-maximal effect;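 as to activity change, negative = inhibition: -100% = full effect of reference inhibitor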); conditions: recombinant CYP1A2, luciferin-ME demethylation, luminescence; series mostly up to 57 µM
Cytochrome P450 1A2 (Homo sapiens), sequence (P05177 whole entry, looked up): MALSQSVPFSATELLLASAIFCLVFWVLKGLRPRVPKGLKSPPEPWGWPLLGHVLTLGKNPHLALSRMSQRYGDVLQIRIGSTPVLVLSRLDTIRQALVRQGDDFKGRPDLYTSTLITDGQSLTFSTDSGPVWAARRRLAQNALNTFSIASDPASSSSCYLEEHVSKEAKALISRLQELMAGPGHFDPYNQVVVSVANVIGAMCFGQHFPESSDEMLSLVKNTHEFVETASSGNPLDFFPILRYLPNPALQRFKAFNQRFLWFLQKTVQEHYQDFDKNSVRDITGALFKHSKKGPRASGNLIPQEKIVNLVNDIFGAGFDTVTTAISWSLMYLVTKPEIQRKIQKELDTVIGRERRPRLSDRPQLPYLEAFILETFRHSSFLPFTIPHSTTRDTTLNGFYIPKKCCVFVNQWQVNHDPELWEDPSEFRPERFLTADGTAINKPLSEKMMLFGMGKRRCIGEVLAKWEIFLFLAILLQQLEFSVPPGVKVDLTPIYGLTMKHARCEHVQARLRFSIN
Procedure, shortened: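 O-Demethylation of luciferin 6' methyl ether by human CYP1A2 is monitored as luciferase luminescence. Substrate sits at Km (100uM); enzyme is 20nM. Values are scaled to 57 uM furafylline as maximal inhibition.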

[4] = Stat Signaling Pathway (AID 446); conditions: ME-180 (cervical carcinoma) SIE beta-lactamase reporter, IL-6 stimulated, 5 h; at 7.69 µM (top of the series) unless noted;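 also: ME-180 cervical cancer cells given 40 pM IL-6 alongside compound; SIE-controlled beta-lactamase reporter measured as 460/530 nm FRET emission ratio; % is scaled to controls: 0 for no effect and ±100 for the full control effect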
Procedure, shortened: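 Overnight-plated ME-180 cells bearing a STAT Inducible Element beta-lactamase reporter; 5 h co-exposure to compound and 40 pM IL-6; values normalized to 300 pM IL-6 and 125 nM JAK inhibitor controls.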

[5] = molecular target: Glucocorticoid receptor (Homo sapiens) (UniProt P04150); experiment: GR-GFP Redistribution (AID 450;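 active = compounds whose dose series gives a full or clear partial fitted curve of increased nuclear translocation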; also: potency is read from the fitted curve at half-maximal effect); conditions: U2OS GR-GFP nuclear translocation, laser cytometry, 2 h
Glucocorticoid receptor (Homo sapiens), sequence (P04150 whole entry, looked up, the tested form may be a part): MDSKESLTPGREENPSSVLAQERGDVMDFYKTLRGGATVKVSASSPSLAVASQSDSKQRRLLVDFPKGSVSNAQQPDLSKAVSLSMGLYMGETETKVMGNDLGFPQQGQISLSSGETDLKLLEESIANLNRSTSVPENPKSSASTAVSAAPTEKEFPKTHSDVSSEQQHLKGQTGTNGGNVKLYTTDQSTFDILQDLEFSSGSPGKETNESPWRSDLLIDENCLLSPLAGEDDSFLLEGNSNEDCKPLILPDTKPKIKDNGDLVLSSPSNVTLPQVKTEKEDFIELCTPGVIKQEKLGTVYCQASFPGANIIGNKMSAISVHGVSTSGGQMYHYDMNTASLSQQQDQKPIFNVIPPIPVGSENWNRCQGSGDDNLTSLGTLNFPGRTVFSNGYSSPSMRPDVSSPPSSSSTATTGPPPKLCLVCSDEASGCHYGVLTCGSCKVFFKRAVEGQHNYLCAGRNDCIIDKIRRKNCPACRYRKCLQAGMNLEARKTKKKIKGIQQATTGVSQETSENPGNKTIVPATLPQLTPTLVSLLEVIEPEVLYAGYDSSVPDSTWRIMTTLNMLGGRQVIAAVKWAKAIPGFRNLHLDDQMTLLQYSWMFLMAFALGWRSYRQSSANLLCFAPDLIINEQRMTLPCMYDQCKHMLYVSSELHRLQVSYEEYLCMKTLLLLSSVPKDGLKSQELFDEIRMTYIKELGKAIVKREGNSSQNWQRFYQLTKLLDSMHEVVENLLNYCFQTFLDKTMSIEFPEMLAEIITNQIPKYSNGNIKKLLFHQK

[6] = molecular target: Glucocorticoid receptor (Homo sapiens) (UniProt P04150); experiment: GR-EFC Redistribution (AID 451; calls by dose curve; also: potency is read from the fitted curve at half-maximal effect); conditions: CHO-K1 GR-EFC translocation, beta-gal luminescence, 2 h
Procedure, shortened: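 Translocation of GR-ED fusion to nuclear EA restores b-gal, read by luminescence after 1 h room-temperature detection. Engineered CHO-K1 biosensor cells, 1,000/well, exposed 2 h at 37 C to titrations up to 46 uM final.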

[7] = molecular target: Mitogen-activated protein kinase 10 (Mus musculus) (UniProt Q61831); experiment: JNK3 AlphaScreen Assay (AID 530); conditions: JNK3 lysate, c-Jun phosphorylation; series mostly up to 57.1 µM;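 also: kinase came from lysate of stimulated human HepG2 cells; signal reports phosphorylation of biotinylated GST-cJun 1-79 at Ser73 with 10 µM ATP; % is scaled to controls: 0 for no effect and ±100 for the full control effect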
Procedure, shortened: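 qHTS titrations with 15 min compound pre-incubation before adding ATP (10 uM final). Read-out: AlphaScreen of Ser73-phosphorylated biotin-GST-cJun using HepG2 lysate JNK3 activated by IL-1β and TNFα.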

[8] = molecular target: 3',5'-cyclic-AMP phosphodiesterase 4B (Homo sapiens) (UniProt Q07343); experiment: qHTS Assay for Inhibitors of PDE-IV (AID 607; active = well fitted activation curve with a large enough effect in the main read-out, with a control signal flat, not every such curve was filed as active; also: % of control where 0% means no effect); conditions: HEK293 ACTOne CNG channel cells, membrane potential fluorescence; series mostly up to 22.9 µM
3',5'-cyclic-AMP phosphodiesterase 4B (Homo sapiens), sequence (Q07343 whole entry, looked up): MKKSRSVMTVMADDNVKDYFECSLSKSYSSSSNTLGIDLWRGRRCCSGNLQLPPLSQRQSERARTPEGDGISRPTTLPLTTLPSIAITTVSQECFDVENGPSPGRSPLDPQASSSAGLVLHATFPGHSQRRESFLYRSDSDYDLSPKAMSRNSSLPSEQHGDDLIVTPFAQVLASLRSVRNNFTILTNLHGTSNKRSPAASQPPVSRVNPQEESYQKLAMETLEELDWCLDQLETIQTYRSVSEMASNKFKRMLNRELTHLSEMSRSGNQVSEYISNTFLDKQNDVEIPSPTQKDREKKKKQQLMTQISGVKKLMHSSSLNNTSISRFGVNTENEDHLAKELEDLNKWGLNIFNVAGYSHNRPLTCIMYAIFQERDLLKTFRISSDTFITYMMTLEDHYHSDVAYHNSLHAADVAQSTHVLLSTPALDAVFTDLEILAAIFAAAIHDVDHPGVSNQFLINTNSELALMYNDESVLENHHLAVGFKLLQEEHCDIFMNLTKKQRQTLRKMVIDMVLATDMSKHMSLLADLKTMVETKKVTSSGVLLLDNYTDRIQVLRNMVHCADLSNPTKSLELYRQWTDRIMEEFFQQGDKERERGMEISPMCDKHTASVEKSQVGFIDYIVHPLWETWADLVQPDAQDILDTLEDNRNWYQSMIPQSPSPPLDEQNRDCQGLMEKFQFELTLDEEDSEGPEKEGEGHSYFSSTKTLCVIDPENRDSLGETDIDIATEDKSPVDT
Procedure, shortened: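 Live HEK293 cells with a modified cyclic nucleotide-gated (CNG) channel report intracellular cAMP via membrane-potential dye fluorescence (ex 535/em 590 nm). Endogenous PDE-IV was targeted. Compounds were tested at up to 22.9 uM final; RO 20-1724 100 uM served as control.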

[9] = molecular target: Cytochrome P450 3A4 (Homo sapiens) (UniProt P08684); experiment: qHTS Assay for Activators of Cytochrome P450 3A4 (AID 885; active = well fitted curve in the direction sought with a large enough effect; an effect the other way counts as inactive or inconclusive; also: nearly all actives have a fitted effect of over 65% in size); conditions: recombinant CYP3A4, Luciferin-PPXE luminescence, 60 min; series mostly up to 57.1 µM
Cytochrome P450 3A4 (Homo sapiens), sequence (P08684 whole entry, looked up): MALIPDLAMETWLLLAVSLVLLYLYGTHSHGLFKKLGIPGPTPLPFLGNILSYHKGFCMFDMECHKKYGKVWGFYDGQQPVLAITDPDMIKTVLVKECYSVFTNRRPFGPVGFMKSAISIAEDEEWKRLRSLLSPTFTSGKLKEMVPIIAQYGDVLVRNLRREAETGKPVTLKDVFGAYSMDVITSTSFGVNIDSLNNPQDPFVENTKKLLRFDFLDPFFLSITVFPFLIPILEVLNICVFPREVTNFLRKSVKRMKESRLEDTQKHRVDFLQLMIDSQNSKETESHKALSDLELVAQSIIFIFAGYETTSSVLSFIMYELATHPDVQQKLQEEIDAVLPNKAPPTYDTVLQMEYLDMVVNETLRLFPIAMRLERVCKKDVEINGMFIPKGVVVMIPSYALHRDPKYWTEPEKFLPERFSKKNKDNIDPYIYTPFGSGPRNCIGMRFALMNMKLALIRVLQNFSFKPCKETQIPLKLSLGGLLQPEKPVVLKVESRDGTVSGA
Procedure, shortened: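 Using 20nM recombinant human CYP3A4 in potassium phosphate (200mM), substrate Luciferin-PPXE at 25uM, luminescent luciferin detection followed a 60-min RT NADPH reaction; data scaled to 57 uM ketoconazole.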

[10] = qHTS Assay for Lipid Storage Modulators (AID 1519; calls by dose curve); conditions: Drosophila S3 cells, BODIPY lipid droplet/cell ratio, laser cytometry, cells loaded with oleic acid; for activity change, negative = inhibition: at 57.5 µM (top of the series)
Procedure, shortened: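 Cells seeded at 5,000 per well were treated with compounds over a concentration series and loaded with oleic acid (400 uM, as added). Lipid droplet fluorescence (488 nm excitation, 500-530 nm channel) was read by laser-scanning cytometry and normalized to 20 uM Triacsin C.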

[11] = NFAT Signaling Pathway (AID 444); conditions: Jurkat NFAT-bla M1, carbachol, beta-lactamase ratio, 5 h; at 7.69 µM (top of the series) unless noted;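 also: carbachol stimulus at about its EC50 of 1 µM final; % is scaled to controls: 0 for no effect and ±100 for the full control effect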
Procedure, shortened: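 Read-out: CCF4 FRET ratio (460 nm/530 nm) after 1 h RT dye loading, used for %activity and AC50 from titration series. Cells: Jurkat NFAT-β-lactamase/M1 line, treated with compound plus 1 uM carbachol for 5 h, 37 °C.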

[12] = molecular target: Cytochrome P450 3A4 (Homo sapiens) (UniProt P08684); experiment: qHTS Assay for Inhibitors and Substrates of Cytochrome P450 3A4 (AID 884; active = well fitted curve in the direction sought with a large enough effect; an effect the other way counts as inactive or inconclusive; also: nearly all actives have a fitted effect of over 50% in size; also: potency is read from the fitted curve at half-maximal effect); conditions: recombinant CYP3A4, Luciferin-PPXE luminescence; series mostly up to 57.1 µM
Procedure, shortened: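 Luminescent readout of luciferin produced by CYP3A4 (20 nM) dealkylation of Luciferin-PPXE, 25 uM (its KM). NADPH-driven reaction ran 60 min at RT after 10 min compound preincubation; data scaled to 57 uM ketoconazole as 100% inhibition.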

[13] = Confirmation and Secondary Assay for Modulators of Hemoglobin Beta Chain Splicing at IVS2 654 locus (AID 910; active = well fitted curve in the direction sought with a large enough effect; an effect the other way counts as inactive or inconclusive;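 also: HeLa cells stably carrying EGFP split by mutant beta-globin IVS2-654 intron; per-well total GFP intensity by laser scanning cytometry after 2-day treatment; % of control where 0% means no effect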); conditions: HeLa EGFP-654 splicing reporter, GFP fluorescence, 48 h; series mostly up to 38.3 µM
Procedure, shortened: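 Readout: per-well total peak green fluorescence (488 nm ex, 500–520 nm em) from objects 5–250 µm, reflecting correct splicing of an EGFP-654 reporter. Compounds were applied for 2 days at 37 °C to overnight-plated HeLa EGFP-654 cells; controls were DMSO and 500 nM IVS2-654 PNA.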

[14] = Confirmation and Secondary Assay for Modulators of Hemoglobin Beta Chain Splicing at IVS2 705 locus (AID 930; active = well fitted curve in the direction sought with a large enough effect; an effect the other way counts as inactive or inconclusive;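 also: HeLa cells stably expressing the EGFP-705 splicing reporter; GFP fluorescence per well restored by corrected splicing of the IVS2-705 intron in EGFP; % of control where 0% means no effect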); conditions: HeLa EGFP-705 splicing reporter, GFP fluorescence, 48 h; series mostly up to 38.3 µM
Procedure, shortened: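 Secondary splice-site specificity test uses HeLa expressing CMV-driven EGFP interrupted by IVS2-705; cells were treated 2 days at 37C with 500 nM antisense PNA as positive control.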

[15] = molecular target: Ubiquitin carboxyl-terminal hydrolase 1 (Homo sapiens) (UniProt O94782); experiment: Inhibitors of USP1/UAF1: Pilot qHTS (AID 504865; active = well fitted curve in the direction sought with a large enough effect; an effect the other way counts as inactive or inconclusive;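 also: rhodamine fluorescence freed from ubiquitin-rhodamine substrate followed over time; top concentration of the series differs between compounds; % is scaled to controls: 0 for no effect and ±100 for the full control effect; nearly all actives have a fitted effect of over 35% in size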); conditions: purified USP1/UAF1, Ub-rhodamine cleavage fluorescence; series mostly up to 54.9 µM
Ubiquitin carboxyl-terminal hydrolase 1 (Homo sapiens), sequence (O94782 whole entry, looked up): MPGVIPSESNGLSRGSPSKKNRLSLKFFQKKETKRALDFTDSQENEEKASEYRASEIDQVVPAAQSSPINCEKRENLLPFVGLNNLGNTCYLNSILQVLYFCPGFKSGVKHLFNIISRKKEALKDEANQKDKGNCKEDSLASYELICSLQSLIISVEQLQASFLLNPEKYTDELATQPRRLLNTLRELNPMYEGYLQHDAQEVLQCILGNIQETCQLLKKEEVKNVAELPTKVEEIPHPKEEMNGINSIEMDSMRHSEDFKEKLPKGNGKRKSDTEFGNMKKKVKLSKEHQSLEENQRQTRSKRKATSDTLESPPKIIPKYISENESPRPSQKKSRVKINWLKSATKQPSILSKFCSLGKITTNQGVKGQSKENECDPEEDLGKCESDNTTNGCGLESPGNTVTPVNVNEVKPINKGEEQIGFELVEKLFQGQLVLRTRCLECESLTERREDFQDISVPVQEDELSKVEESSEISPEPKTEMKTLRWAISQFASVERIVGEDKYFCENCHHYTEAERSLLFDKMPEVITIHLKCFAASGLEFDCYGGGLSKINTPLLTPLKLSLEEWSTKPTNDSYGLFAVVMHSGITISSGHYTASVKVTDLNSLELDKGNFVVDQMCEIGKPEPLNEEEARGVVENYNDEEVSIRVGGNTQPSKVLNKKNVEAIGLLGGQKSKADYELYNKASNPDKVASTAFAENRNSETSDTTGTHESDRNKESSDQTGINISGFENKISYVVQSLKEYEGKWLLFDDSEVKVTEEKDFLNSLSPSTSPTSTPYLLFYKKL
Procedure, shortened: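 Enzyme-free wells gave the negative control, while test wells held 1nM USP1/UAF1 preincubated with compound for 15 min at room temperature. Ub-Rho at 150nM final started the reaction, and fluorescence at 480/540 nm was recorded kinetically.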

[16] = molecular target: Cytochrome P450 2D6 (Homo sapiens) (UniProt P10635); experiment: qHTS Assay for Inhibitors and Substrates of Cytochrome P450 2D6 (AID 891; active = well fitted curve in the direction sought with a large enough effect; an effect the other way counts as inactive or inconclusive;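 also: luciferin methyl ether substrate demethylated by CYP2D6 with NADPH regeneration; % is scaled to controls: 0 for no effect and ±100 for the full control effect; nearly all actives have a fitted effect of over 60% in size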); conditions: recombinant CYP2D6, luciferin-ME EGE luminescence; series mostly up to 57.1 µM
Cytochrome P450 2D6 (Homo sapiens), sequence (P10635 whole entry, looked up): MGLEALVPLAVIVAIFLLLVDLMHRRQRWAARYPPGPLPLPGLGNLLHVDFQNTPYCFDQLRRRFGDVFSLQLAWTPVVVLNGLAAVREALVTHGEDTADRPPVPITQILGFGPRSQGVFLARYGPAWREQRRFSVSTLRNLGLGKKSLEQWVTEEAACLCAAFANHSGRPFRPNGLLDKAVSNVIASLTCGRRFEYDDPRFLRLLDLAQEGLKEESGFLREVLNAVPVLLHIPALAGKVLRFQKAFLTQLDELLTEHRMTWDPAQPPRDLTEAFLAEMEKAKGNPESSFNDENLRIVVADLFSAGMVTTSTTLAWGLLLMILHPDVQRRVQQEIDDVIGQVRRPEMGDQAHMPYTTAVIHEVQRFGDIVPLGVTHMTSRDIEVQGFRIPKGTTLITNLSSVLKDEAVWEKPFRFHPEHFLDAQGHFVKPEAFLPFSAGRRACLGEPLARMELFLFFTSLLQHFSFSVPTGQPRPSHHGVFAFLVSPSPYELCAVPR
Procedure, shortened: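 Luminescent read-out of luciferin formed by 5 nM human CYP2D6 demethylating 30 uM Luciferin-ME EGE (Km level) over 60 min at room temperature after NADPH regeneration addition. Data normalized to full inhibition by 1.43 uM quinidine.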

[17] = molecular target: Cytochrome P450 2C19 (Homo sapiens) (UniProt P33261); experiment: qHTS Assay for Inhibitors and Substrates of Cytochrome P450 2C19 (AID 899; active = well fitted curve in the direction sought with a large enough effect; an effect the other way counts as inactive or inconclusive; also: % is scaled to controls: 0 for no effect and ±100 for the full control effect; nearly all actives have a fitted effect of over 60% in size); conditions: recombinant CYP2C19, luciferin-H EGE luminescence; series mostly up to 57.1 µM
Cytochrome P450 2C19 (Homo sapiens), sequence (P33261 whole entry, looked up): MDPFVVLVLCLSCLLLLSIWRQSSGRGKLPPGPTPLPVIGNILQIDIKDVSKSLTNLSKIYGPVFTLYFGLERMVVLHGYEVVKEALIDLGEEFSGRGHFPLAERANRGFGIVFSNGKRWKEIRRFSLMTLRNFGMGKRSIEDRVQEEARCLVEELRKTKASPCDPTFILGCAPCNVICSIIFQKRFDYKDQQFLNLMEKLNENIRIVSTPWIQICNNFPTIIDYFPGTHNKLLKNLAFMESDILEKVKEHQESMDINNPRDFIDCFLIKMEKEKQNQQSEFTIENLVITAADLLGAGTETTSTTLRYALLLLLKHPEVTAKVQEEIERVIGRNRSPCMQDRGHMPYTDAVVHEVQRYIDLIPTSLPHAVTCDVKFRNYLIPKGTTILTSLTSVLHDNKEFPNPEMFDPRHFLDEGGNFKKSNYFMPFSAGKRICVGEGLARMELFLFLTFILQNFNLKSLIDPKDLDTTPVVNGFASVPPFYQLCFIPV
Procedure, shortened: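 Luminescence readout of luciferin formed from 10uM Luciferin-H EGE (KM level) by 5 nM CYP2C19 in 50mM KPO4. 60 min NADPH-driven reaction at 37C after 10 min compound preincubation; data scaled to 57uM ketoconazole inhibition.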

[18] = measured here: cell count channel max response
[19] = measured here: lipid channel max response

| Structure (SMILES) | Potency [1] | activity change, negative = inhibition [2] | Potency [3] | activity, negative = inhibition [4] | Potency [5] | Potency [6] | Potency [7] | Potency [8] | Potency [9] | activity change, negative = inhibition [10] | max response [10, 18] | max response [10, 19] | activity change, negative = inhibition [11] | Potency [12] | Potency [13] | outcome [14] | Potency [15] | Potency [16] | Potency [17] |
| --- | --- | --- | --- | --- | --- | --- | --- | --- | --- | --- | --- | --- | --- | --- | --- | --- | --- | --- | --- |
| CN1CCN(c2ncc3ncc(=O)n(Cc4cccs4)c3n2)CC1 | > 11.4 µM (inactive) | -18.1% (inactive) | 3.98 µM (active) | -10.9% (inactive) | > 9.22 µM (inactive) | > 46 µM (inactive) | inactive | inactive | inactive | 4.27% (inactive) | 26.8% | 33.1% | – | – | – | – | – | – | – |
| Cn1cccc1C(=O)N1CCC2(CCN(C(=O)Nc3ccccc3)CC2)CC1 | > 11.4 µM (inactive) | -3.67% (inactive) | inactive | -8.38% (inactive) | – | > 46 µM (inactive) | inactive | inactive | – | 5.15% (inactive) | 0.66% | 6.81% | 5.41% (inactive) | inactive | – | – | – | – | – |
| N#Cc1ccc(CN2CC[C@@]3(CCCN(S(=O)(=O)c4ccccc4)C3)C2)cc1 | > 11.4 µM (inactive) | 0.616% (inactive) | 15.8 µM (active) | -5.91% (inactive) | – | > 46 µM (inactive) | inactive | inactive | – | -4.95% (inactive) | 13.6% | 7.48% | – | – | – | – | – | – | – |
| CS(=O)(=O)Nc1cccc(-c2nc(N3CCNCC3)c3ccccc3n2)c1 | > 11.4 µM (inactive) | 5.71% (inactive) | 20 µM (active) | 2.63% (inactive) | > 46 µM (inactive) | > 46 µM (inactive) | inactive | inactive | – | 5.5% (inactive) | 12.3% | 18.5% | – | – | inactive | inactive | inactive | – | – |
| CS(=O)(=O)N1CCC[C@@]2(CCN(c3ccncc3)C2)C1 | > 11.4 µM (inactive) | -3.38% (inactive) | inactive | 1.56% (inactive) | – | > 46 µM (inactive) | inactive | inactive | inactive | -0.375% (inactive) | -15.6% | -16.3% | -25.4% (inactive) | 7.94 µM (active) | – | – | – | – | – |
| N#Cc1ccccc1-c1cncnc1NCc1cccnc1 | > 11.4 µM (inactive) | -25.2% (inactive) | 0.0631 µM (active) | – | – | > 46 µM (inactive) | inactive | inactive | inactive | 4.31% (inactive) | 7.61% | 12.5% | 5.72% (inactive) | – | inactive | inactive | inactive | – | – |
| Cc1cnc(CNc2ccnc(-c3ccc(N(C)C)cc3)n2)cn1 | > 11.4 µM (inactive) | 8.41% (inactive) | 2.51 µM (active) | – | > 46 µM (inactive) | > 46 µM (inactive) | inactive | inactive | inactive | 8.28% (inactive) | -9.25% | 1.54% | -1.95% (inactive) | – | – | inactive | – | – | – |
| COCC(=O)N1CCC2(CC1)CN(Cc1nccs1)C2 | > 11.4 µM (inactive) | -21.4% (inactive) | inactive | – | – | > 46 µM (inactive) | inactive | inactive | – | 3.6% (inactive) | 4.27% | 13.5% | – | inactive | – | – | – | inactive | inactive |
| O=C(c1cccc(F)c1)N1CCC[C@@]2(CCN(c3ccccc3)C2)C1 | > 11.4 µM (inactive) | -6.87% (inactive) | inactive | -5.23% (inactive) | – | > 46 µM (inactive) | inactive | inactive | inactive | 4.17% (inactive) | 8.88% | 15.7% | – | 6.31 µM (active) | – | – | – | – | – |
| COCCn1c(=O)c(-c2ccc(F)cc2)nc2cnc(Oc3ccc(OC)cc3)nc21 | > 11.4 µM (inactive) | -14.8% (inactive) | – | -13.7% (inactive) | > 9.22 µM (inactive) | > 46 µM (inactive) | inactive | inactive | – | -18.7% (inactive) | -18.1% | -27.4% | 0.536% (inactive) | – | – | – | – | – | – |
| N#Cc1ccc(CN2CCCC3(CCN(C(=O)c4cc(C(F)(F)F)cc(C(F)(F)F)c4)CC3)C2)cc1 | > 11.4 µM (inactive) | 16.4% (inactive) | – | -17.3% (inactive) | – | > 46 µM (inactive) | inactive | inactive | – | 1.75% (inactive) | 18.7% | 26.7% | – | – | – | – | – | – | – |

Reference: PubChem BioAssay (NCATS)
